Source: PubChem BioAssay (NCI)
Compounds without any hit were thinned out: in the full panel of roughly 83,000, 20% have a hit.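 Testing used 96-well plates and a 48-hour single-concentration exposure. Example: -40 means 40% of the starting cells died.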 A number with no mark means an inactive call. Active and inactive are the calls of the source. The calls were made as follows: active = growth percent below 10; inactive = the rest.

How the values were obtained:
Assay in all cases: NCI-60 one-dose screen, 48 h (100 = growth as untreated, 0 = no growth, -100 = all killed)
Details in all cases: 10 µM unless noted
RPMI-8226 leukemia = tested on: RPMI-8226 leukemia
OVCAR-8 ovarian = tested on: OVCAR-8 ovarian
OVCAR-5 ovarian = tested on: OVCAR-5 ovarian
OVCAR-4 ovarian = tested on: OVCAR-4 ovarian
SK-OV-3 ovarian = tested on: SK-OV-3 ovarian
IGROV1 ovarian = tested on: IGROV1 ovarian
OVCAR-3 ovarian = tested on: OVCAR-3 ovarian
HS 578T breast = tested on: HS 578T breast
NCI/ADR-RES ovarian = tested on: NCI/ADR-RES ovarian
T-47D breast = tested on: T-47D breast

O=C(Nc1nc2c(s1)CCc1c-2c(Br)n(Cc2ccccc2)c1Br)c1ccccc1
growth (RPMI-8226 leukemia): 63.2%
growth (OVCAR-8 ovarian): 45.4%
growth (OVCAR-5 ovarian): 79.9%
growth (OVCAR-4 ovarian): -3.77% (active)
growth (SK-OV-3 ovarian): 57.2%
growth (IGROV1 ovarian): 18.8%
growth (OVCAR-3 ovarian): 62.3%
growth (HS 578T breast): 47.9%
growth (NCI/ADR-RES ovarian): 61.8%
growth (T-47D breast): 46.4%

Nc1no[n+]([O-])c1-c1nnc2c(n1)-c1ccccc1C2=O
growth (RPMI-8226 leukemia): 18.1%
growth (OVCAR-8 ovarian): 65.7%
growth (OVCAR-5 ovarian): 83.9%
growth (OVCAR-4 ovarian): -97.5% (active)
growth (SK-OV-3 ovarian): 111%
growth (IGROV1 ovarian): 82.6%
growth (OVCAR-3 ovarian): -20.2% (active)
growth (HS 578T breast): 89%
growth (NCI/ADR-RES ovarian): 72.1%
growth (T-47D breast): 61%

COc1ccc(C2Nc3nc(OC)n(C)c(=O)c3N=C3c4ccccc4C(=O)C32)cc1 (stereo not given)
growth (RPMI-8226 leukemia): 92.1%
growth (OVCAR-8 ovarian): 103%
growth (OVCAR-5 ovarian): 103%
growth (OVCAR-4 ovarian): 88.5%
growth (SK-OV-3 ovarian): 109%
growth (IGROV1 ovarian): 140%
growth (OVCAR-3 ovarian): 94.6%
growth (HS 578T breast): 100%
growth (NCI/ADR-RES ovarian): 97.6%
growth (T-47D breast): 101%

Clc1ccc(Nc2scc3[n+]2CCC3)cc1
growth (RPMI-8226 leukemia): 98.5%
growth (OVCAR-8 ovarian): 103%
growth (OVCAR-5 ovarian): 96.5%
growth (OVCAR-4 ovarian): 88.9%
growth (SK-OV-3 ovarian): 97.7%
growth (IGROV1 ovarian): 104%
growth (OVCAR-3 ovarian): 101%
growth (HS 578T breast): 100%
growth (NCI/ADR-RES ovarian): 96.8%
growth (T-47D breast): 89.7%

CCOC(=O)c1cnc2c(C)cccc2c1Nc1ccc(C(C)=O)cc1
growth (RPMI-8226 leukemia): -34.2% (active)
growth (OVCAR-8 ovarian): 35%
growth (OVCAR-5 ovarian): 45%
growth (OVCAR-4 ovarian): 16.2%
growth (SK-OV-3 ovarian): 68.2%
growth (IGROV1 ovarian): 2.45% (active)
growth (OVCAR-3 ovarian): -8.93% (active)
growth (HS 578T breast): 25.6%
growth (NCI/ADR-RES ovarian): 25.1%
growth (T-47D breast): -18.4% (active)

CCCCCCCCCCOC(=O)c1ccccc1C(=O)OCCCC
growth (RPMI-8226 leukemia): 101%
growth (OVCAR-8 ovarian): 109%
growth (OVCAR-5 ovarian): 103%
growth (OVCAR-4 ovarian): 115%
growth (SK-OV-3 ovarian): 114%
growth (IGROV1 ovarian): 118%
growth (OVCAR-3 ovarian): 106%
growth (HS 578T breast): 118%
growth (NCI/ADR-RES ovarian): 107%
growth (T-47D breast): 106%

O=C(Nc1ccc(F)cc1F)c1cc(I)ccc1O
growth (RPMI-8226 leukemia): -2.64% (active)
growth (OVCAR-8 ovarian): 11.8%
growth (OVCAR-5 ovarian): 32.6%
growth (OVCAR-4 ovarian): 20.1%
growth (SK-OV-3 ovarian): -13.8% (active)
growth (IGROV1 ovarian): 22%
growth (OVCAR-3 ovarian): 8.96% (active)
growth (HS 578T breast): 10%
growth (NCI/ADR-RES ovarian): 8.58% (active)
growth (T-47D breast): -9.33% (active)

O=C(O)c1cn(C2CC2)c2cc(N3CCN(C(=O)C[n+]4ccccc4)CC3)c(F)cc2c1=O
growth (RPMI-8226 leukemia): 106%
growth (OVCAR-8 ovarian): 105%
growth (OVCAR-5 ovarian): 104%
growth (OVCAR-4 ovarian): 89.4%
growth (SK-OV-3 ovarian): 110%
growth (IGROV1 ovarian): 109%
growth (OVCAR-3 ovarian): 107%
growth (HS 578T breast): 99.3%
growth (NCI/ADR-RES ovarian): 105%
growth (T-47D breast): 94.2%

CC(=O)c1ccc2oc(=O)n(Cc3ccc(C#N)cc3)c(=O)c2c1
growth (RPMI-8226 leukemia): 106%
growth (OVCAR-8 ovarian): 103%
growth (OVCAR-5 ovarian): 103%
growth (OVCAR-4 ovarian): 96.3%
growth (SK-OV-3 ovarian): 119%
growth (IGROV1 ovarian): 108%
growth (OVCAR-3 ovarian): 117%
growth (HS 578T breast): 103%
growth (NCI/ADR-RES ovarian): 110%
growth (T-47D breast): 104%

NC1C(N)C(N)C1N (stereo not given)
growth (RPMI-8226 leukemia): 93.3%
growth (OVCAR-8 ovarian): 100%
growth (OVCAR-5 ovarian): 95.7%
growth (OVCAR-4 ovarian): 105%
growth (SK-OV-3 ovarian): 92.5%
growth (IGROV1 ovarian): 99.6%
growth (OVCAR-3 ovarian): 111%
growth (HS 578T breast): 112%
growth (NCI/ADR-RES ovarian): 99.6%
growth (T-47D breast): 102%

O=C(Nc1ccc(N2CCNCC2)cc1)c1[nH]ncc1Nc1ncnc2sc3c(c12)CCC3
growth (RPMI-8226 leukemia): -40.6% (active)
growth (OVCAR-8 ovarian): -43.7% (active)
growth (OVCAR-5 ovarian): -88.1% (active)
growth (OVCAR-4 ovarian): 15.8%
growth (SK-OV-3 ovarian): -27.9% (active)
growth (IGROV1 ovarian): -9.21% (active)
growth (OVCAR-3 ovarian): -81.7% (active)
growth (HS 578T breast): -54.8% (active)
growth (NCI/ADR-RES ovarian): -57.3% (active)
growth (T-47D breast): 20.4%

CCN(CCO)CCNc1ccc(C)c2sc3cc(Cl)ccc3c(=O)c12
growth (RPMI-8226 leukemia): 28.2%
growth (OVCAR-8 ovarian): 38.6%
growth (OVCAR-5 ovarian): 64.4%
growth (OVCAR-4 ovarian): 70.8%
growth (SK-OV-3 ovarian): 62.2%
growth (IGROV1 ovarian): 56.6%
growth (OVCAR-3 ovarian): 39.3%
growth (HS 578T breast): 41.9%
growth (NCI/ADR-RES ovarian): 45.4%
growth (T-47D breast): 53.9%

NNC(=O)CNC(=O)Nc1n[nH]c(=S)s1
growth (RPMI-8226 leukemia): 93%
growth (OVCAR-8 ovarian): 104%
growth (OVCAR-5 ovarian): 97.6%
growth (OVCAR-4 ovarian): 117%
growth (SK-OV-3 ovarian): 99.8%
growth (IGROV1 ovarian): 102%
growth (OVCAR-3 ovarian): 108%
growth (HS 578T breast): 90.9%
growth (NCI/ADR-RES ovarian): 104%
growth (T-47D breast): 101%

Nc1ncnc(N)c1NC(=O)c1ccc(OCc2ccccc2)cc1
growth (RPMI-8226 leukemia): 105%
growth (OVCAR-8 ovarian): 102%
growth (OVCAR-5 ovarian): 106%
growth (OVCAR-4 ovarian): 107%
growth (SK-OV-3 ovarian): 102%
growth (IGROV1 ovarian): 106%
growth (OVCAR-3 ovarian): 110%
growth (HS 578T breast): 103%
growth (NCI/ADR-RES ovarian): 113%
growth (T-47D breast): 96%
